The structures appear in SMILES notation. Several values for one entry are separate records, joined by “and”; a condition that tells them apart may be missing. Equal entries are not always repeated. Results filed as inconclusive are left out. A number with no mark means an inactive call. Activity calls are given as the source filed them. Calls follow the shape of the dose curve; as a rule, active = well fitted inhibition curve with a large enough effect; inconclusive = small, poorly fitted or top-dose-only effect; inactive = flat fitted curve, though single readings scatter.

Our source for the Potency, max response and outcome values is PubChem BioAssay (NCATS).

The subject of assay [1] is CRL-7250. Kind of assay: Cytotoxic Profiling of Annotated Libraries Using Quantitative High-Throughput Screening (AID 1296008). Also: potency is read from the fitted curve at half-maximal effect. As to max response: % is scaled to controls: 0 for no effect and ±100 for the full control effect. Conditions: Five cell lines viability, CellTiter-Glo ATP luminescence, 48-72 h; max response: stronger effect = lower value. A digest of the protocol:
(§1)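 Compounds were pin-transferred onto cells and incubated 48 or 72 hr at 37 degree Celsius, 95% humidity. CellTiter-Glo was added, plates sat 10 min at room temperature, then ATP-coupled luminescence was imaged as the viability read-out.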

Assay [2] concerns HEK293. The assay is described as above. As to conditions: Five cell lines viability, CellTiter-Glo ATP luminescence, 48-72 h; max response: stronger effect = lower value. The essentials:
as §1

In assay [3] the test system is HaCat. Described as above. As to conditions: Five cell lines viability, CellTiter-Glo ATP luminescence, 48-72 h; max response: stronger effect = lower value. A digest of the protocol:
as §1

In assay [4] the test system is NIH3T3. The description is as above. As to conditions: Five cell lines viability, CellTiter-Glo ATP luminescence, 48-72 h; max response: stronger effect = lower value. The essentials: as §1
In assay [5] the test system is KB-3-1. The assay is described as above. As to conditions: Five cell lines viability, CellTiter-Glo ATP luminescence, 48-72 h; max response: stronger effect = lower value. The essentials:
as §1

The test system of assay [6] is HACAT. Kind of assay: qHTS assay to identify novel small-molecules to repurpose for Merkel cell carcinoma treatment (AID 1296009). Conditions: MCC and control cell lines, CellTiter-Glo viability, 72 h; at 44.8 µM (top of the series) unless noted. The essentials:
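Viability readout: ATP luminescence (CellTiter-Glo) after 72 hr drug exposure at 37 degree celsius. Dose-response format was 8 points for NPC and 11 points for MIPE; data normalized to in-plate controls.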

The subject of assay [7] is TAB109. Briefly: qHTS profiling for inhibitors of Plasmodium falciparum proliferation (AID 504749). Also: potency is read from the fitted curve at half-maximal effect. Conditions: P. falciparum in erythrocytes, SYBR Green DNA, 72 h; series mostly up to 28.7 µM. A digest of the protocol: (§2)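 Quantitative HTS: compounds pinned into medium, infected erythrocytes added (0.3% parasitemia, 2.5% hematocrit), 72 h culture at 37 C under 5% CO2. Saponin/Triton lysis with SYBR Green I, overnight RT, then fluorescence read.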

The subject of assay [8] is TAB113. The assay is described as above. As to conditions: P. falciparum in erythrocytes, SYBR Green DNA, 72 h; series mostly up to 28.7 µM. The essentials:
as §2

The test system of assay [9] is TAB165. Described as above. Conditions: P. falciparum in erythrocytes, SYBR Green DNA, 72 h; series mostly up to 28.7 µM. A digest of the protocol:
as §2

Assay [10] relates to W2. The description is as above. As to conditions: P. falciparum in erythrocytes, SYBR Green DNA, 72 h; series mostly up to 28.7 µM. A digest of the protocol:
as §2
Also: nearly all actives have a fitted effect of over 60% in size.

Take `CCC(=O)N1CCN(c2ccc(-n3c(=O)ccc4cnc5ccc(-c6cnc7ccccc7c6)cc5c43)cc2C(F)(F)F)CC1`: the Potency in assay [1] was 0.0841 µM (active); in assay [2], 14.8 nM (active) and 53.1 nM (active); in [3] it was 1.05 µM (active) and 668 nM (active); in assay [4], 33.2 nM (active) and 237 nM (active).

As to `CC(C)(CO)[C@@H](O)C(=O)NCCC(=O)O`, the max response was 0.71% in [1]; 1.6% and 8.68% in assay [5]; -2.4% in [4]. In addition, the compound was called inactive in assay [2], in assay [3] and in assay [6].

Regarding `COc1c(C)c2c(c(O)c1CC=C(C)CCC(=O)OCCN1CCOCC1)C(=O)OC2`, the Potency is 7.08 µM (active) in assay [7]; 5.01 µM (active) in assay [8]; 5.01 µM (active) in assay [9]; 6.01 µM (active) in [10]; 3.32 µM (active) in [1]; 3.72 µM (active) in [2]. The Potency in assay [4] is 5.26 µM (active). The max response in [3] is -7.64%.

Take `Cc1ccc(C(=O)N(CCCN)[C@@H](c2nc3cc(Cl)ccc3c(=O)n2Cc2ccccc2)C(C)C)cc1`: the values for the max response in assay [1], in assay [2] and in assay [4] were -35.4%, -91.6% and -42.8%, respectively. Also, the Potency in assay [5] was 0.0008 µM (active).

On to `Nc1ncnc2c1ncn2[C@@H]1O[C@H](CO)[C@@H](O)[C@@H]1O`, for which the compound was classed as inactive in assay [1], in assay [3], in assay [5] and in [6]. Besides, the max response in assay [2] was -0.764%; in [4] it was 3.26%.

Take `Cc1cc(-c2ncc(CC(=O)Nc3ccc(-c4cnccn4)cn3)cc2C)ccn1`: the Potency in assay [1] was 10.5 µM (active) and 6.51 µM (active); in assay [2] it was 9.35 µM (active) and 8.2 µM (active). The max response is -23.2% and -10.9% in assay [3]; -16.2% and -6.07% in [4].

Take `O=C(O)c1nc(=O)[nH]c(=O)[nH]1`: the Potency entry in [7], in assay [8], in assay [9] and in [10] was “inactive” in each case. Also, the max response in [1] was 1.07%; in assay [2], -17.5%; in assay [3] it was 1.83%; in [5], 13.7% and 2.52%; in [4], 0.163%.

On to `Fc1ccc(CNc2ncnc3ccc(F)cc23)cc1`, for which the Potency in assay [1] is 4.69 µM (active) and 4.61 µM (active); in assay [2], 6.51 µM (active). The max response in assay [3] is -29%; in assay [4], -22.4%.

Regarding `CCC=CC[C@H]1C(=O)CC[C@@H]1CC(=O)OC`, the results for the max response in [1] and in assay [2] were -0.832% and 3.57%, respectively. In addition, the compound was classed as inactive in assay [3], in assay [5] and in [6].

As to `O=C(c1ccc(F)c(F)c1Nc1ccc(I)cc1F)N1CC(O)([C@H]2CCCCN2)C1`, the Potency in assay [1] is 2.96 µM (active); in [2], 26.4 µM (active); in assay [3], 7.43 µM (active); in assay [4], 8.33 µM (active).

Regarding `CCNC(=O)Nc1ccc(Oc2ncnc(N)c2C=NOC)cc1Cl`, the result in [1], in [3] and in assay [6] was inactive. Moreover, the max response in assay [2] was -3.24%; in [4], 4.69%.

As for `CO[C@H]1C=CO[C@@]2(C)Oc3c(C)c(O)c4c(O)c(c(C=NN5CCN(C)CC5)c(O)c4c3C2=O)NC(=O)C(C)=CC=C[C@H](C)[C@H](O)[C@@H](C)[C@@H](O)[C@@H](C)[C@H](OC(C)=O)[C@H]1C`, the max response in [1] was -4.52%; in [2], 3.97%; in assay [5], 0.835%; in [4], -3.12%. In addition, the compound was called inactive in [3]. For the same compound, in assay [6], the outcome was “inactive [at 9.27 µM]”.

For `CC(C)CN(C[C@@H](O)[C@H](Cc1ccccc1)NC(=O)O[C@H]1CO[C@H]2OCC[C@H]21)S(=O)(=O)c1ccc(N)cc1`, the Potency entry in [7], in [8] and in assay [9] was “inactive” throughout. Besides, the max response was -22% in [1], -18.9% in [2] and -16.8% in assay [3]. Moreover, the compound was called inactive in assay [5] and in assay [4].

Consider `O=C1CCCC(=O)C1C(=O)c1ccc(C(F)(F)F)cc1[N+](=O)[O-]`, for which the max response in assay [1] is -12.8%; in [2], 0.204%; in [5], 8.25%; in assay [4] it was -10%.

As to `COc1cc2nccc(Oc3ccc(NC(=O)Nc4cc(C)on4)c(Cl)c3)c2cc1OC`, the Potency was 14.8 µM (active) in assay [1]; 13.2 µM (active) in assay [2]; 18.7 µM (active) in [5]; 9.35 µM (active) and 3.66 µM (active) in [4].

As for `C[C@@H](N)c1ccc(C(=O)Nc2ccnc3[nH]ccc23)cc1`, in assay [1], the max response was -24.2%. Moreover, the Potency in assay [2] is 23.1 µM (active); in assay [3] it was 18.4 µM (active); in [4] it was 23.5 µM (active) and 16.4 µM (active).

As for `CN(C)CCN(C)C(=O)c1ccc(NC(=O)Nc2ccc(-c3nc(N4CCOCC4)c4ccn(CC(F)(F)F)c4n3)cc2)cc1`, the Potency in assay [1] is 0.0662 µM (active); in [5], 0.0015 µM (active); in assay [4], 0.059 µM (active). Besides, the max response in [2] was -108%.

With `Nc1nc(Cl)nc2c1ncn2[C@@H]1O[C@H](CO)[C@@H](O)[C@H]1F`, the Potency was 1.66 µM (active) in [1], 0.469 µM (active) in assay [2], 0.0743 µM (active) in [3] and 0.166 µM (active) in assay [4].

`COc1cc(N2CCN(C)CC2)ccc1Nc1nc(N)c(C(=O)c2c(Cl)cccc2Cl)s1`: the figures for the max response in assay [1] and in assay [5] were -21% and -5.11%, respectively. Also, the Potency in assay [2] was 23.5 µM (active). Besides, the compound was classed as inactive in assay [3] and in assay [6].

As for `Nc1[nH]nc2nnc(-c3c(-c4ccccc4)nn4ccccc34)cc12`, the compound was called inactive in [1], in assay [3], in assay [5], in [4] and in assay [6]. Besides, the max response in assay [2] is 2.02% and -4.98%.
